Assay results published in PubChem BioAssay.
The source made the active and inactive calls.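 How the source made its calls, unless noted: active means inhibition of the reporter signal at or above 50%; inactive means inhibition below 50%.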

What was measured:
[1] = inhibitors of TNFa-induced NFkB p65 translocation, primary screen, imaging, HUVEC, MLSMR starter and 10KST1 sets (AID 438;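 active means inhibition above 20% together with a positive visual image hit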;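 further: compound added about 3h40 before a 20 min TNFalpha stimulation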;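 on inhibition: signal is the nuclear over cytoplasmic p65 intensity ratio per well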); details: HUVEC TNFa-induced p65 nuclear translocation; cell count: measured here: nuclei count (cytotoxicity indicator), at 2.08 µM; inhibition: at 2 µM, stronger effect = higher value, 0% TNFa-plus-vehicle, 100% no-TNFa wells
[2] = reduction of polyQ htt aggregates in cells – imaging, exon1htt(103Q)mCFP cells, high-content imaging, primary screen (AID 483;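 active means visual image review flags a hit and inhibition of aggregation exceeds 20%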;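 further: compound exposure lasted 3 days before fixation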;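 on nuclei count: percent of the per-plate median nuclei count of sample wells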); details: exon1htt(103Q)mCFP cell line, aggregate imaging, at 2 µM; inhibition of aggregation: stronger effect = higher value; nuclei count: measured here: cell count, toxicity
[3] = endothelial E-selectin expression blockers – imaging, HUVEC, immunofluorescence, MLSMR starter and 10KST1 sets, primary screen (AID 487;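 active means visually confirmed hit in the image check and inhibition above 20%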;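 on inhibition: signal is fraction of cell area covered by stained E-selectin grains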;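 on nuclei count: 100% = median nuclei count of all wells on the same plate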); details: HUVEC TNFalpha-induced E-selectin immunofluorescence imaging, at 2 µM; inhibition: stronger effect = higher value; nuclei count: measured here: cell number, toxicity
[4] = target: Voltage-gated potassium channel subunit beta-2 (Rattus norvegicus) (UniProt P62483); experiment: inhibitors of rat Kvbeta2 reductase activity – biochemical, NADPH fluorescence, primary screen (AID 622;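 active means fluorescence slope higher than the sample average by over 3 SD, cut at about -0.22 in these data, passing the limit was not always enough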;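 further: slope of raw intensity against log time taken from 70 to 1610 s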); details: recombinant KvBeta, 4-cyanobenzaldehyde reduction, at 10 µM, stronger effect = higher value
[5] = target: Voltage-gated potassium channel subunit beta-2 (Rattus norvegicus) (UniProt P62483); experiment: enhancers of rat Kvbeta2 NADPH turnover – biochemical, NADPH fluorescence, primary screen (AID 623;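 active means NADPH fluorescence slope more negative than the mean of all samples by about 3 SD, 99.7% confidence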;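 further: fluorescence intensity change per second fitted from 20 to 320 s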); details: Recombinant KvBeta, NADPH fluorescence decrease slope, 10 min; at 10 µM; stronger effect = lower value
[6] = target: Alpha-2C adrenergic receptor (Homo sapiens) (UniProt P18825); experiment: compounds altering alpha2C-coupled GIRK flux – cell-based, HEK293 alpha2C/GIRK1/2, thallium flux, primary screen (AID 624;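 active means fluorescence slope after compound addition differing from the mean of all screened samples at 99.7% confidence, in either direction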;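 further: slope of fluorescence ratio to pre-addition baseline per second over 15 to 24 s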); details: thallium flux BTC fluorescence, at 10 µM, actives lie on both sides
[7] = blockers of RIG-like receptor reporter activation – cell-based, Sendai virus stimulus, luciferase, 10K MLSCN set, TLR/RLR signaling modifier project, primary screen (AID 602276;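 active means inhibition at or above 50% at 10 µM; inactive means inhibition below 50%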;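 further: firefly luciferase from ISG56 promoter only with Renilla not read in this screen; 0% = Sendai virus plus DMSO and 100% = medium plus DMSO without virus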); details: HEK293 RL24 IRF3 luciferase reporter, at 10 µM, stronger effect = higher value
[8] = TLR3 IRF3 reporter activation blockers – cell-based, poly I:C stimulus, luciferase, 10K MLSCN set, primary screen (AID 602277); details: HEK293-TLR3 RL24 IRF3 luciferase reporter, at 10 µM, stronger effect = higher value

Sequence of Alpha-2C adrenergic receptor (Homo sapiens) (P18825 whole entry, looked up): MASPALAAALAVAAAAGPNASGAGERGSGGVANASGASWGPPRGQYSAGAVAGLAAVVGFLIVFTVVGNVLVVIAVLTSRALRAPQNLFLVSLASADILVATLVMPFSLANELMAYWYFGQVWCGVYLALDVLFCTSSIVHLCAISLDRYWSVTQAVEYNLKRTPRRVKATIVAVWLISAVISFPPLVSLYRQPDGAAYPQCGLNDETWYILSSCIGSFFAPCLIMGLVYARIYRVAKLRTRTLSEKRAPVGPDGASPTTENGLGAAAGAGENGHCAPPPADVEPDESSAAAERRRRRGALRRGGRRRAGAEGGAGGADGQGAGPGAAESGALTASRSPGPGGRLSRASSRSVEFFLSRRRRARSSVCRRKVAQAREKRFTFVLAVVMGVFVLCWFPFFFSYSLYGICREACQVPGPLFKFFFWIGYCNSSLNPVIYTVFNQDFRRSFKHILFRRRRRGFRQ
Sequence of Voltage-gated potassium channel subunit beta-2 (Rattus norvegicus) (P62483 whole entry, looked up): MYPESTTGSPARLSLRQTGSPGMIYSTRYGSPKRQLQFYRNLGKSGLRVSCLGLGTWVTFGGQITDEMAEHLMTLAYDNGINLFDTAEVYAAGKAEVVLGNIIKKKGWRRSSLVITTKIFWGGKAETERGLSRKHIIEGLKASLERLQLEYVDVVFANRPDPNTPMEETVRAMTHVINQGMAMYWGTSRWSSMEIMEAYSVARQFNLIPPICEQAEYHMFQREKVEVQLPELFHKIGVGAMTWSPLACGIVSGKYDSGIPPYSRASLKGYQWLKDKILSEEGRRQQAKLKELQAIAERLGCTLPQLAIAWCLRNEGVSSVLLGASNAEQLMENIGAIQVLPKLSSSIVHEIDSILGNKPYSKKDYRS

SMILES	cell count [1]	inhibition [1]	inhibition of aggregation [2]	nuclei count [2] [%]	inhibition [3]	nuclei count [3] [%]	fluorescence slope [4]	NADPH fluorescence slope [5]	slope [6]	inhibition [7]	inhibition [8]
CC1CCN(CCCNC(=O)c2coc3nc4ccccc4nc23)CC1	311	-0.8% (inactive)	-17.9% (inactive)	110	-33.9% (inactive)	117	-0.351 (inactive)	-3.5e-06 (inactive)	0.00542 (inactive)	-4.6% (inactive)	46.6% (inactive)
O=C(Nc1ccccc1)C1=C(O)CC(c2ccoc2)CC1=Nc1ccccc1 (stereo unspecified)	321	-2.1% (inactive)	7.8% (inactive)	94.4	-80.4% (inactive)	121	-0.422 (inactive)	-5.7e-05 (inactive)	0.00565 (inactive)	4% (inactive)	16.9% (inactive)
Cn1c(C(=O)N2CCCC(C(=O)NCCCc3ccccc3)C2)cc2sccc21 (stereo unspecified)	550	-16.1% (inactive)	6.7% (inactive)	139	-32.8% (inactive)	103	-0.256 (inactive)	6.7e-06 (inactive)	0.00472 (inactive)	0.49% (inactive)	-2.49% (inactive)
CN1CCc2c(sc3c2c(=O)n(-c2cccc(Cl)c2)c2nncn32)C1	579	13.9% (inactive)	5.9% (inactive)	112	37.3% (inactive)	105	-0.513 (inactive)	-3.5e-05 (inactive)	0.00609 (inactive)	-7.55% (inactive)	11.7% (inactive)
O=C(CCN1CCc2ccccc2C1)Nc1ccc2c(c1)OCO2	413	2.9% (inactive)	14.5% (inactive)	96.1	-84.4% (inactive)	110	-0.542 (inactive)	-1.3e-05 (inactive)	0.00425 (inactive)	6.95% (inactive)	14.1% (inactive)
COc1ccc(S(=O)(=O)N2CCC(C(=O)c3ccc4c(c3)OCCO4)CC2)cc1	298	-0.7% (inactive)	14.2% (inactive)	157	-51.9% (inactive)	119	-0.461 (inactive)	-8e-05 (inactive)	0.00739 (inactive)	-3.88% (inactive)	12.1% (inactive)
CCc1ccc2[nH]c(=O)c(C(c3nnnn3CC3CCCO3)N3CCCc4ccccc43)cc2c1 (stereo unspecified)	339	-8.5% (inactive)	12.7% (inactive)	87.5	22.4% (inactive)	97.3	-0.422 (inactive)	-4.4e-05 (inactive)	0.00442 (inactive)	22.7% (inactive)	32.6% (inactive)
COc1cccc(-c2cc(C(F)(F)F)n3ncc(C(=O)O)c3n2)c1	382	-2.6% (inactive)	13.4% (inactive)	94.7	-22.3% (inactive)	73.7	-0.576 (inactive)	-5.3e-05 (inactive)	0.00328 (inactive)	11% (inactive)	20.4% (inactive)
CCc1ccc(CN(C)CCc2ccccn2)cc1	590	-7.7% (inactive)	7.2% (inactive)	108	-61.6% (inactive)	94	-0.482 (inactive)	-0.000258 (inactive)	0.00499 (inactive)	5.44% (inactive)	7.65% (inactive)
CCOC(=O)C1=C(C)NC(=O)NC1c1ccc(OCCO)c(OC)c1 (stereo unspecified)	634	-12.8% (inactive)	-2.9% (inactive)	102	30.3% (inactive)	89.2	-0.468 (inactive)	-4.3e-05 (inactive)	0.00652 (inactive)	-1.76% (inactive)	25.5% (inactive)
CCc1ccc(N(CC(=O)NC2CCCC2)S(=O)(=O)c2c(C)noc2C)cc1	720	-0.8% (inactive)	-6% (inactive)	97.9	-48.7% (inactive)	102	-0.569 (inactive)	-4.6e-05 (inactive)	0.00649 (inactive)	4.77% (inactive)	37.7% (inactive)
CCOC(=O)C(C)n1cnc2c(nnn2Cc2ccc(C)cc2)c1=O (stereo unspecified)	618	-3.7% (inactive)	6% (inactive)	91.7	-1.8% (inactive)	86.9	-0.503 (inactive)	-0.000137 (inactive)	0.00481 (inactive)	16.6% (inactive)	20.1% (inactive)
CN(C)C(=O)c1ccc(COc2ccccc2Br)o1	730	-11% (inactive)	27.2% (inactive)	71.4	-26.4% (inactive)	104	-0.606 (inactive)	-2.2e-05 (inactive)	0.0062 (inactive)	-40.1% (inactive)	-62.5% (inactive)
COc1ccccc1-c1nnc(NC(=O)c2ccc(S(=O)(=O)N(C)Cc3ccccc3)cc2)o1	391	6.1% (inactive)	9.9% (inactive)	92.8	-6.7% (inactive)	99.4	-0.478 (inactive)	-1.3e-05 (inactive)	0.00777 (inactive)	14.7% (inactive)	25.7% (inactive)
COc1ccc(-c2nc(C)sc2CC(=O)O)cc1	533	-15.7% (inactive)	21% (inactive)	93.9	-1.1% (inactive)	101	-0.463 (inactive)	-8.6e-06 (inactive)	0.00658 (inactive)	11.4% (inactive)	28.3% (inactive)
Cc1nc2ccccc2c2oc(C(=O)N3CCC(N4CCCCC4)CC3)cc12	591	-4.4% (inactive)	-14.4% (inactive)	100	-12.1% (inactive)	119	-0.602 (inactive)	-3.1e-05 (inactive)	0.00619 (inactive)	-0.549% (inactive)	24% (inactive)
c1ccc(OCCCn2nnc(-c3cccnc3)n2)cc1	340	0.3% (inactive)	12.8% (inactive)	95.2	-79.2% (inactive)	121	-0.343 (inactive)	4.3e-06 (inactive)	0.0037 (inactive)	2.51% (inactive)	-2.63% (inactive)
O=c1c2ccccc2c(/C=N/n2cnnc2)c(O)n1-c1ccccc1	408	-1.9% (inactive)	-43% (inactive)	58.6	-12.2% (inactive)	101	-0.102 (active)	-7.7e-05 (inactive)	0.00664 (inactive)	-3.33% (inactive)	6.58% (inactive)
Cc1cccc2cc(CN(CC3CCCO3)C(=O)c3cnccn3)c(=O)[nH]c12 (stereo unspecified)	257	18.6% (inactive)	5.3% (inactive)	45.1	-41% (inactive)	113	-0.401 (inactive)	-9.9e-06 (inactive)	0.00355 (inactive)	8.77% (inactive)	32.1% (inactive)
O=C(CCn1c(=O)sc2ccccc21)Nc1nccs1	575	-22.3% (inactive)	4.1% (inactive)	65.7	-53% (inactive)	98.6	-0.618 (inactive)	3e-05 (inactive)	0.00595 (inactive)	-21.2% (inactive)	-66.6% (inactive)
CCOC(=O)c1c(C)[nH]c(C(=O)CSc2nc3ccccc3o2)c1C	479	10.6% (inactive)	-23.1% (inactive)	107	28.7% (inactive)	94.5	-0.3 (inactive)	1.8e-05 (inactive)	0.00682 (inactive)	-1.31% (inactive)	0.358% (inactive)
COC(=O)CC1SCCNC1=O (stereo unspecified)	308	0.8% (inactive)	-7.1% (inactive)	97.9	38.9% (inactive)	98.8	-0.552 (inactive)	2e-05 (inactive)	0.00463 (inactive)	0.969% (inactive)	-5.15% (inactive)
COc1ccc(Nc2ncc3c(n2)CC(c2ccc(OC)cc2)CC3=O)cc1 (stereo unspecified)	649	6.3% (inactive)	-7.5% (inactive)	101	-5.5% (inactive)	97	-0.298 (inactive)	-3.8e-05 (inactive)	0.0047 (inactive)	5.21% (inactive)	-19.5% (inactive)
c1ccc(-c2nn3c(Cn4nnc5ccccc54)nnc3s2)nc1	574	2.1% (inactive)	3.4% (inactive)	103	13.7% (inactive)	82.3	-0.425 (inactive)	-2.3e-05 (inactive)	0.0044 (inactive)	-11.7% (inactive)	-3.15% (inactive)
C=CCOc1nc(N(C)C)nc(N(C)C)n1	569	3.6% (inactive)	-3.6% (inactive)	103	-138% (inactive)	96	-0.595 (inactive)	-3.9e-05 (inactive)	0.00356 (inactive)	10.6% (inactive)	10.6% (inactive)
CCOC(=O)c1c(C)[nH]c(C(=O)Cn2c(=O)c3c(ncn3CC)n(Cc3ccccc3)c2=O)c1C	752	4% (inactive)	8.3% (inactive)	88.5	-32.2% (inactive)	127	-0.29 (inactive)	-3.2e-05 (inactive)	0.00419 (inactive)	15.3% (inactive)	24.5% (inactive)
